Source: PubChem BioAssay AID588458 (Sanford-Burnham Center for Chemical Genomics, 2011)
The whole screen tested about 360,000 compounds, of which about 3,000 (0.83%) were called active. Cut-off read from the data, not from the text of the source: active = inhibition above about 50%; inactive = the rest. For the sample, actives were picked, then their nearest neighbours and some compounds at random.

target: DNA (cytosine-5)-methyltransferase 1 (Homo sapiens) (UniProt P26358); assay: human DNMT1 methyltransferase inhibitors, primary screen, biochemical, molecular beacon, fluorescence, HinP1I cleavage, uHTS (AID 588458); conditions: at 10 µM, hits give high values
Sequence (P26358 504-1616 limits assumed): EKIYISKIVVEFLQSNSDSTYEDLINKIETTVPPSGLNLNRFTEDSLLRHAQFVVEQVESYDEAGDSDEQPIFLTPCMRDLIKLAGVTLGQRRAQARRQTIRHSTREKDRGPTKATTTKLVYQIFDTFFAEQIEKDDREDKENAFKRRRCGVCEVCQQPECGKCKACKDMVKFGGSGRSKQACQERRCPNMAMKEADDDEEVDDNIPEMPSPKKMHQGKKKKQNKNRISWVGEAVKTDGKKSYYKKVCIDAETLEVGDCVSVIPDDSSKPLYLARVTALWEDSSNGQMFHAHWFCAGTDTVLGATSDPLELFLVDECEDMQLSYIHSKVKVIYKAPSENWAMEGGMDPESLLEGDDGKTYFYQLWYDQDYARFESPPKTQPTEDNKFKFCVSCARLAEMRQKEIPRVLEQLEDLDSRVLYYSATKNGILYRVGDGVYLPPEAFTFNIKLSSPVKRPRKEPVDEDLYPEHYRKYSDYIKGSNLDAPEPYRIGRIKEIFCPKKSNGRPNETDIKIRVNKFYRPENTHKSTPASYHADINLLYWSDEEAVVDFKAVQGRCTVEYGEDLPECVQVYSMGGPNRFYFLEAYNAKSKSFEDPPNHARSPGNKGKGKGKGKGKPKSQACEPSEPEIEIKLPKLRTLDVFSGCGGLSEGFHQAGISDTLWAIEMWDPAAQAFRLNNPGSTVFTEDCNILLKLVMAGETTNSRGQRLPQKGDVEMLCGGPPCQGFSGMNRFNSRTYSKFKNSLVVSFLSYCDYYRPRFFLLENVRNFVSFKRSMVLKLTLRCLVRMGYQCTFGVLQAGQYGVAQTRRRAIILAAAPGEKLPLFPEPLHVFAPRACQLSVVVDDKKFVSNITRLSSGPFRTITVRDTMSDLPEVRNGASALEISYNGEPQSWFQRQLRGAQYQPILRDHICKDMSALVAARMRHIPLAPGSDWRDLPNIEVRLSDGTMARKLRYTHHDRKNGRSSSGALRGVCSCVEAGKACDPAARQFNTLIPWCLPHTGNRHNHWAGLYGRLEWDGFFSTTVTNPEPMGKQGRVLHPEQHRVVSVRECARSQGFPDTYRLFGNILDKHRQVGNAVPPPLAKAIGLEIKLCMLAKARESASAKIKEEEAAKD

Row | SMILES | inhibition (reported as % activation of signal)
1 | Cc1ccccc1-n1cc(CNC(=O)C2CCC(=O)N(C3CC3)C2)cn1 (stereo not drawn) | 0.34% (inactive)
2 | COc1ccc(C(CC(=O)Nc2ccc(C)cc2)NC(=O)C(F)(F)F)cc1 (stereo not drawn) | 1.22% (inactive)
3 | CN(C(=O)CC1C(=O)NCCN1Cc1ccc(F)cc1Cl)C1CCCCC1 (stereo not drawn) | -5.76% (inactive)
4 | O=C(CCC(=O)N1CCCC1)Nc1ccc([N+](=O)[O-])cc1 | 0.7% (inactive)
5 | COc1ccc(CC(=O)NCc2nnc(SCC(=O)Nc3ncc(C)s3)n2C)cc1 | -1.25% (inactive)
6 | CC(=O)N/C(=C/c1ccc(OC(F)F)cc1)C(=O)O | -1.65% (inactive)
7 | O=C(CO/N=C/c1ccccc1O)NNC(=O)c1ccccc1Cl | -2.54% (inactive)
8 | COc1ccc(S(=O)(=O)N2CCCCC2c2cc(C(=O)NCc3ccc(F)cc3)no2)cc1 (stereo not drawn) | 6.18% (inactive)
9 | Cc1ccc(N=C2NC(=O)/C(=C/C=C/c3ccco3)S2)cc1C | 71.1% (active)
10 | COC(=O)Nc1nc2ccc(Sc3ccccc3)cc2[nH]1 | 23.1% (inactive)
11 | N#CCC(=O)Nc1ccc(C(=O)OCC(=O)Nc2sc3c(c2C#N)CCCC3)cc1 | -11.8% (inactive)
12 | COc1ccc(Cl)cc1NC(=O)CCS(=O)(=O)c1ccc(Br)cc1 | 94.1% (active)
13 | COc1cc(-c2nnc(NC(=O)CS(=O)(=O)c3ccc(Cl)cc3)o2)cc(OC)c1OC | 64.7% (active)
14 | O=C(c1cccnc1)N(c1cc2sc(=O)oc2c2ccccc12)S(=O)(=O)c1ccccc1 | -12.2% (inactive)
15 | C/C(=N\NC(=O)CCn1nc(C)cc1C)C(C)(C)C | -0.8% (inactive)
16 | COc1ccc(NC(=O)CC2C(=O)NC3CCCCC3N2C(=O)c2ccc(F)cc2)cc1 (stereo not drawn) | 4.5% (inactive)
17 | COc1ccc(CNC(=O)C(NS(=O)(=O)c2cccc3nsnc23)C(C)C)cc1 (stereo not drawn) | 2.57% (inactive)
18 | COc1ccc(NC(=O)CN(C)C(=O)c2cc(C3CC3)nn2-c2ccccc2)cc1 | 61.4% (active)
19 | NC(c1ccccc1)c1csc(NC(=O)Nc2cccc(C(F)(F)F)c2)n1 (stereo not drawn) | -22.9% (inactive)
20 | Cc1ccc2c(c1)N(CC(=O)N1CCC(C)CC1)C(=O)c1cccnc1O2 | -0.74% (inactive)
21 | O=[N+]([O-])c1cc(S(=O)(=O)Nc2cccc(Cl)c2)ccc1N=Nc1c(O)[nH]c2ccccc12 | 56.3% (active)
22 | Cn1c(=O)c2[nH]c(NCC3CCCO3)nc2n(-c2ccccc2)c1=O (stereo not drawn) | 3.06% (inactive)
23 | CCOc1ccccc1C1NC(=O)NC(C)=C1C(=O)OCc1ccco1 (stereo not drawn) | -2.52% (inactive)
24 | COc1ccc(NC(=O)CN(C)C(=O)c2ccc(COc3ccccc3)o2)cc1 | 1.54% (inactive)

Row | SMILES | inhibition (reported as % activation of signal)
25 | C=C(C)C(=O)Nc1cccc(C2=NOC3(C2)C[C@H](C(N)=O)N(C(=O)C(c2ccccc2)c2ccccc2)C3)c1 (stereo partly drawn) | 98.1% (active)
26 | C[C@H]([C@@H](O)[C@@H](O)[C@@H](C)C(C)(C)C)[C@H]1CC[C@H]2C3CC[C@H]4C[C@H](OS(=O)(=O)O)[C@@H](OS(=O)(=O)O)C[C@]4(C)[C@H]3CC[C@]12C (stereo partly drawn) | 46.8% (inactive)
27 | COc1ccc(S(=O)(=O)N2CCOC2CNC(=O)C(=O)NCc2ccncc2)cc1OC (stereo not drawn) | -1.09% (inactive)
28 | Cc1oc(CC(C)C)c(CN2CCCC2)c1C(=O)O | -0.29% (inactive)
29 | CN1CCN(C(=O)C(=O)c2cn(CC(=O)N3CCCC3)c3ccccc23)CC1 | 1.12% (inactive)
30 | CC1C(c2ccccc2)=[N+]([O-])C2(CCCC2)N1O (stereo not drawn) | 1.84% (inactive)
31 | CCc1nnc(NS(=O)(=O)c2ccc(NC(=S)NC(=O)/C=C/c3cccs3)cc2)s1 | 9.17% (inactive)
32 | O=C(CSc1nc2ccccc2c(=O)[nH]1)Nc1nc(-c2ccc(Br)cc2)cs1 | 93.2% (active)
33 | CCOC(=O)C1=C(O)/C(=C/c2ccc(OCC(=O)Nc3ccc(C)cc3)cc2)N=C1C | 26.9% (inactive)
34 | CN(CCOc1ccccc1)C(=O)c1cc(-c2ccco2)nc2ccccc12 | 72.3% (active)
35 | OCC(O)C1OCOC(C(O)CO)C1O (stereo not drawn) | -1.63% (inactive)
36 | c1ccc(Cc2c(-c3ccco3)nc3c4ccccc4ccn23)cc1 | -16.2% (inactive)
37 | CCCCC(=O)Nc1c2c(nn1-c1ccc([N+](=O)[O-])cc1)CS(=O)(=O)C2 | 0.28% (inactive)
38 | Cc1ccc(C(=O)NNC(=O)c2cc3cc4ccccc4nc3s2)cc1 | 54.4% (active)
39 | Cc1cc(C)n2nc(C(=O)N(C)C(c3ccccc3)c3ccccc3)nc2n1 | 2.32% (inactive)
40 | CC(=O)Nc1ccc(Sc2ccccc2C(=O)N2CCCC2)cn1 | -0.06% (inactive)
41 | COc1ccccc1-n1nnnc1S(=O)(=O)Cc1ccc(Cl)cc1 | 22% (inactive)
42 | Cc1cccc(NC(=S)N(CCN(C)C)C(C)c2ccco2)c1 (stereo not drawn) | -0.09% (inactive)
43 | CCN1CC=C2C(C#N)=C(N)C(C#N)(C#N)[C@H](c3ccoc3)[C@H]2C1 | 0.41% (inactive)
44 | CN1C(=O)c2cccc3c(N)ccc(c23)C1=O | 68.8% (active)
45 | Cc1ccc(N2C(=O)CC(Nc3cccc4ccccc34)C2=O)cc1 (stereo not drawn) | -1.89% (inactive)
46 | O=C(N/N=C/c1cccc(OC(=O)c2ccc([N+](=O)[O-])cc2)c1)c1cccnc1 | 2.43% (inactive)
47 | CC(C)C1CC2=C(C(=O)OC(C)(C)O2)C(c2ccc(F)cc2)O1 (stereo not drawn) | 0.41% (inactive)
48 | O=C(Nc1nonc1-c1ccc(Cl)cc1)c1ccco1 | 9.05% (inactive)

Row | SMILES | inhibition (reported as % activation of signal)
49 | CC1(Oc2ccc(Cl)cc2)CCN(Cc2csc3ccccc23)C1 (stereo not drawn) | 1.6% (inactive)
50 | O=C(NCc1cccs1)c1cc(-c2ccccn2)nc2ccc(Br)cc12 | 18.8% (inactive)
51 | COc1cc(NC(=O)CCNC(=O)Cn2ccc3ccccc3c2=O)cc(OC)c1OC | -1.53% (inactive)
52 | N#Cc1cc([N+](=O)[O-])ccc1NCC1CCCO1 (stereo not drawn) | 0.79% (inactive)
53 | O=c1cc(CN2CCCCCCC2)c2c(ccc3ccccc32)o1 | -0.34% (inactive)
54 | Nc1cc2c(cc1Br)-c1ccc(F)cc1C2=O | 71.6% (active)
55 | CN=C1C=C/C(=N/N=c2\ccn(O)cc2C)C=C1C | -3.81% (inactive)
56 | COc1cccc(C=CC(=O)C=CC=Cc2ccccc2)c1 | 13.2% (inactive)
57 | COC(=O)C(NC(C)=O)(Nc1nc2c(s1)CCCC2)C(F)(F)F (stereo not drawn) | 0.31% (inactive)
58 | Cc1cccc(NC(=S)N2CCC(c3nc4ccccc4s3)CC2)c1 | -5.14% (inactive)
59 | CC(C)(C)c1ccc(S(=O)(=O)N2CCN(C(=O)c3ccc4c(c3)C(=O)N(Cc3ccncc3)C4=O)CC2)cc1 | -1.88% (inactive)
60 | CC(c1nnc(SCC(=O)Nc2sccc2C#N)n1-c1ccc(Cl)cc1)N(C)C (stereo not drawn) | -2.07% (inactive)
61 | CN(Cc1ccc2nsnc2c1)Cc1nc(Cc2cccc(F)c2)no1 | 14.7% (inactive)
62 | COCCn1cnnc1SCC(=O)Nc1cccc(S(=O)(=O)N2CCCCC2)c1 | -1.49% (inactive)
63 | CC(CO)N1CCS(=O)(=O)CC1 (stereo not drawn) | 4.55% (inactive)
64 | COc1cccc(NC(=O)CSc2nccn(-c3ccc4c(c3)OCCO4)c2=O)c1 | 0.94% (inactive)
65 | CN(C(=O)COC(=O)Cc1ccccc1[N+](=O)[O-])C1CCS(=O)(=O)C1 (stereo not drawn) | 2.42% (inactive)
66 | COc1ccc(CC(=O)Nc2ccc(-c3nnc(-c4ccc(C)cc4)o3)cc2)cc1 | 58.3% (active)
67 | O=C(COc1ccc([N+](=O)[O-])cc1)Nc1cccc(C(=O)Nc2ccccc2C(=O)O)c1 | -0.08% (inactive)
68 | Cc1ccc2c(CN3CCN(S(=O)(=O)c4ccccc4C(F)(F)F)CC3)cc(=O)oc2c1 | -2.32% (inactive)
69 | Cc1ccc2cc(C)c(N3CCC(C)CC3)nc2c1 | 80.8% (active)
70 | COc1cc(-c2nnc(NC(=O)C3=COCCO3)o2)cc(OC)c1OC | 0.63% (inactive)
71 | O=C(CN1CCCSc2ccccc21)N1CCN(S(=O)(=O)c2cccc(F)c2)CC1 | 89.2% (active)
72 | CCN(CC)C(=O)CSc1nnc(-c2ccc(S(=O)(=O)NCc3ccccc3Cl)cc2)o1 | 4.4% (inactive)

Row | SMILES | inhibition (reported as % activation of signal)
73 | CC(C)C(=O)Nc1oc(-c2ccccc2)cc1C#N | 1.41% (inactive)
74 | Cc1cc(O)c(Sc2ccccc2)c(=O)o1 | 4.53% (inactive)
75 | CCCCc1nc2cc(C(=O)N3CCCCC3CCO)ccc2o1 (stereo not drawn) | 0.96% (inactive)
76 | CC(=O)N1CCN(C(=O)c2cc(-c3ccc(C)o3)nc3ccccc23)CC1 | 1.05% (inactive)
77 | O=C1CC(c2ccccc2)CC(O)=C1C=NCCN1CCOCC1 (stereo not drawn) | 0.18% (inactive)
78 | COc1ccc(Br)cc1/C=N/Nc1ccc(S(=O)(=O)Nc2ccccc2C(=O)O)cc1[N+](=O)[O-] | 97.5% (active)
79 | COc1ccc(NCc2nnc(SCc3ccccc3)n2-c2ccc(OC)cc2)cc1 | -3.05% (inactive)
80 | CCCNC(=O)C1(C)CCN1C(=O)Cc1ccc(-c2ccccc2)cc1 (stereo not drawn) | -1.26% (inactive)
81 | Cc1n[nH]c(=O)nc1N/N=C/c1cccs1 | 3.53% (inactive)
82 | COc1ccc(/C=C2\SC(=N)N(c3ccc(F)cc3)C2=O)cc1 | 59% (active)
83 | C=CCn1c(=NC(=O)c2ccc(S(=O)(=O)N3CCCC3)cc2)sc2cc(NC(C)=O)ccc21 | 57.7% (active)
84 | O=C(c1ccc(CS(=O)(=O)c2ccccc2)o1)N1CCN(c2ccccc2)CC1 | 84.6% (active)
85 | Cc1ccccc1CN1C[C@@H]2C[C@@H](c3cn(C)nc3-c3ccccc3)N3CCC[C@@]23C1=O | -7.15% (inactive)
86 | Cc1ccn2c(c1)nc(=O)c1cc(S(=O)(=O)N3CCC(C)CC3)ccc12 | 2.87% (inactive)
87 | Cc1cc2nc(-c3ccc(Cl)cc3)c(Cc3cccc(F)c3)n2c(C)c1Br | 37.2% (inactive)
88 | O=C(CCc1n[nH]c(=O)[nH]c1=O)N/N=C/c1ccc(Br)o1 | 5.93% (inactive)
89 | CC(=O)Nc1ccc(SCC(=O)NC(=O)c2ccc(Cl)cc2)cc1 | 69.8% (active)
90 | CCC(=O)N1CCCC1(C)C(=O)Nc1ccc2c(c1)CCN2C(C)=O (stereo not drawn) | -1.12% (inactive)
91 | O=C(OCC(=O)N1CCCC1=O)c1cc(S(=O)(=O)N2CCOCC2)ccc1Cl | 0.37% (inactive)
92 | CCN(CC)S(=O)(=O)c1ccc(NC(=O)c2cccnc2Cl)c(NC(=O)c2cccnc2Cl)c1 | -0.07% (inactive)
93 | CC(=O)c1ccc(Nc2nc(C(N)c3ccccc3)cs2)cc1 (stereo not drawn) | 80.3% (active)
